# Several values for one entry are separate records, joined by “and”; a condition that tells them apart may be missing. Identical values can stand only once. Where a structure was tested more than once in an assay, its records may differ in their call. Activity calls are given as the source filed them. How the source made its calls: active means hit-call score of the fitted dose curve at least 0.9, where 1 is the maximum; inactive means score below 0.9.
# How the values were obtained:
# [1] = ATG_CRE_CIS: Attagene CIS-FACTORIAL HepG2 Assay for human cAMP Responsive Element (CRE) binding protein 3 (AID 2282926); conditions: HepG2 CRE cis-reporter, Attagene multiplexed mRNA; actives raise or lower the signal
# Method in brief: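 Capillary electrophoresis of 6-FAM-labelled, HpaI-digested PCR products quantified reporter transcripts. These came from HepG2 transiently transfected with cis-element reporters and exposed to test chemicals for 24 hours, with DMSO defining baseline activity.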
# [2] = target: CCAAT/enhancer-binding protein beta (Homo sapiens) (UniProt P17676); assay: ATG_C_EBP_CIS: Attagene CIS-FACTORIAL HepG2 Assay for human CCAAT/Enhancer Binding Protein (C/EBP) beta (AID 2282927); conditions: HepG2 Attagene cis-factorial transcription factor reporter; actives raise or lower the signal
# Method in brief: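 HepG2, transient MRTU transfection, 24 h treatment. RT-PCR plus CE fluorescence; DMSO negative control, bidirectional fit.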
# [3] = ATG_CMV_CIS: Attagene CIS-FACTORIAL HepG2 Assay for human CMV (Internal Marker) (AID 2282928); conditions: HepG2 CMV promoter reporter, transcription factor profiling; actives raise or lower the signal;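 further: endpoint acts as a background internal control marker rather than a target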
# Method in brief: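 24 h chemical treatment, HepG2 with transient multi-reporter transfection; RNA → oligo(dT) RT → PCR → 6-FAM extension → HpaI digest → CE fluorescence. Bidirectional fit, DMSO negative control.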
# [4] = ATG_DR4_LXR_CIS: Attagene CIS-FACTORIAL HepG2 Assay for human Liver X Receptor (LXR), DR4 submotif (AID 2282929); conditions: HepG2 Attagene DR4 cis-reporter, mRNA transcription; AC50: actives raise or lower the signal unless noted; outcome: actives raise or lower the signal unless noted
# Method in brief: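 HepG2 cells were transiently transfected with multiple cis-regulated reporter units and dosed for 24 hours. The DR4 reporter mRNA was quantified by RT-PCR, 6-FAM labelling and capillary electrophoresis. Bidirectional fits used DMSO as baseline.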
# [5] = target: Aryl hydrocarbon receptor (Homo sapiens) (UniProt P35869); assay: ATG_Ahr_CIS: Attagene CIS-FACTORIAL HepG2 Assay for human Aryl Hydrocarbon Receptor (Ahr) (AID 2282930); conditions: HepG2 AhR cis-factorial reporter transcription; actives raise or lower the signal
# Method in brief: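 Endogenous factor activity is tracked through cis-promoter reporter units transfected into HepG2 cells. Transcript levels at 24 h are read by fluorescent RT-PCR and capillary electrophoresis, with activity in either direction scored relative to DMSO.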
# [6] = ATG_AP_1_CIS: Attagene CIS-FACTORIAL HepG2 Assay for human Activator Protein 1 (AP-1) (AID 2282931); conditions: HepG2 Attagene cis-factorial AP-1 reporter mRNA; actives raise or lower the signal
# Method in brief: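 HepG2 cells transiently transfected with cis-element-driven reporter transcription units, dosed for 24 hours. Reporter mRNA measured by RT-PCR, 6-FAM labelling, HpaI digestion and capillary electrophoresis. Bidirectional fitting against DMSO baseline.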
# [7] = ATG_BRE_CIS: Attagene CIS-FACTORIAL HepG2 Assay for human Bone Morphogenetic Protein (BMP) Response Element (BRE) (AID 2282933); conditions: HepG2 BMP response element reporter, Attagene transcription factor profiling; actives raise or lower the signal
# Method in brief: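 Read-out: reporter mRNA induction quantified by RT-PCR and capillary electrophoresis after 24 h chemical exposure of transfected HepG2 cells. Endogenous factor activity on the BMP response element; gain or loss fitted against DMSO baseline.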
# [8] = target: Retinoic acid receptor alpha (Homo sapiens) (UniProt P10276); assay: ATG_DR5_RAR_CIS: Attagene CIS-FACTORIAL HepG2 Assay for human Retinoic Acid Receptor Alpha (RARE), DR5 submotif (AID 2282934); conditions: HepG2 Attagene cis-factorial RARE DR5 reporter, mRNA; actives raise or lower the signal
# Method in brief: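 After 24 h of chemical exposure, transiently transfected HepG2 cells were lysed for total RNA; the DR5-regulated reporter transcript was quantified via RT-PCR and capillary electrophoresis, with activity fitted bidirectionally against DMSO.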
# [9] = ATG_E_Box_CIS: Attagene CIS-FACTORIAL HepG2 Assay for human Enhancer Box (E-box) (AID 2282936); conditions: HepG2 E-box cis-reporter transcription, actives raise or lower the signal
# Method in brief: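 Transiently transfected HepG2, endogenous TF-driven reporters, 24 h dosing. Readout: RT-PCR plus capillary electrophoresis of fluorescent reporter fragments. Gain or loss of signal fitted bidirectionally against DMSO baseline.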
# [10] = ATG_AP_2_CIS: Attagene CIS-FACTORIAL HepG2 Assay for human Activator Protein 2 (AP-2) (AID 2282932); conditions: HepG2 AP-2 cis-reporter, Attagene transcription factor profiling; AC50: actives raise or lower the signal unless noted; outcome: actives raise or lower the signal unless noted
# Method in brief: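 Read-out: fluorescent reporter mRNA via RT-PCR and capillary electrophoresis, 24 h post-dose in transiently transfected HepG2. Endogenous factors drive cis-promoter reporters; gain or loss of signal fitted bidirectionally against DMSO.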
# [11] = target: Transcription factor E2F1 (Homo sapiens) (UniProt Q01094); assay: ATG_E2F_CIS: Attagene CIS-FACTORIAL HepG2 Assay for human E2F Transcription Factor 1 (AID 2282935); conditions: HepG2 Attagene cis-reporter, E2F reporter RNA transcripts; actives raise or lower the signal
# Method in brief: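 Transient MRTU transfection of HepG2; 24 h compound exposure; RNA → oligo(dT) RT → PCR → FAM label → HpaI cut → CE fluorescence. Gain/loss of signal fit against DMSO.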
# [12] = APR_HepG2_P-H2AX_72hr: Apredica 72-hour HepG2 Assay for H2AX Phosphorylation (AID 2282916); conditions: imaging, actives raise or lower the signal;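 further: phospho-histone H2A.x immunostain intensity per cell marking DNA damage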
# Method in brief: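 Phospho-H2A.x imaging endpoint in HepG2 after 72 hr compound exposure (0.39–200 uM, duplicate wells). Activity derived by bidirectional curve fitting with DMSO as baseline.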
# [13] = APR_HepG2_MitoMembPot_72hr: Apredica 72-hour HepG2 Assay for Mitochondrial Membrane Potential (AID 2282917); conditions: imaging, actives raise or lower the signal
# Method in brief: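 HepG2 cells dosed 72 hr with compound at 0.39–200 uM in duplicate, 0.5% v/v DMSO final. Mitochondria stained with 250 nM MitoTracker Red CMXRos for 30 min before formaldehyde fixation, imaged by high-content fluorescence; bidirectional fit versus DMSO.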
# [14] = APR_HepG2_MicrotubuleCSK_72hr: Apredica 72-hour HepG2 Assay for Microtubule CSK Stabilty (AID 2282919); conditions: HepG2 microtubule cytoskeleton, high-content imaging, actives raise or lower the signal
# Method in brief: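 HepG2, 72 hr cmpd exposure, 0.39–200 uM (10 pts, duplicate), 0.5% DMSO. 3.7% formaldehyde fix, 0.5% Triton perm, anti-alpha-tubulin/Cy5 plus Hoechst. HCS fluorescence intensity; bidirectional fit vs DMSO baseline; taxol as positive control.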
# [15] = APR_HepG2_P-H2AX_24hr: Apredica 24-hour HepG2 Assay for H2AX Phosphorylation (AID 2282920); conditions: high-content imaging, actives raise or lower the signal
# Method in brief: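 HepG2 human liver cells were exposed for 24 hr to compounds at 0.39–200 uM in duplicate, with 0.5% v/v DMSO final. Fixed cells were immunostained for phospho-histone H2A.x plus Hoechst 33342, imaged by HCS fluorescence, and fitted bidirectionally against DMSO.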
# [16] = APR_HepG2_StressKinase_72hr: Apredica 72-hour HepG2 Assay for Stress Kinase (AID 2282921); conditions: HepG2 stress kinase (phospho-c-Jun) imaging, actives raise or lower the signal
# Method in brief: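 Stress kinase signal reflects nuclear phospho-c-Jun staining in fixed, permeabilized cells exposed 72 h to compound at 0.39–200 uM; DMSO-normalized, fitted for increases or decreases.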
# [17] = APR_HepG2_StressKinase_24hr: Apredica 24-hour HepG2 Assay for Stress Kinase (AID 2282922); conditions: HepG2 stress kinase (phospho-c-Jun) imaging, actives raise or lower the signal
# Method in brief: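 Read-out: phospho-c-Jun immunofluorescence (Cy3 secondary) quantified by high-content imaging at 20x, nuclei defined by Hoechst 33342. Human HepG2 liver cells dosed 24 hr, 0.39–200 uM, DMSO 0.5% v/v; gain or loss of signal fitted relative to DMSO.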
# [18] = APR_HepG2_MitoMass_72hr: Apredica 72-hour HepG2 Assay for Mitochondrial Mass (AID 2282924); conditions: high-content imaging, actives raise or lower the signal;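 further: MitoTracker Red CMXRos stain intensity per cell imaged as mitochondrial mass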
# Method in brief: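 Read-out: MitoTracker Red fluorescence intensity from automated imaging (20x, six fields per well) in human HepG2 liver cells. Dosing ran 72 hr, 0.39–200 uM, 0.5% DMSO; bidirectional curve fitting versus DMSO baseline.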
# [19] = APR_HepG2_NuclearSize_72hr: Apredica 72-hour HepG2 Assay for Nuclear Size (AID 2282925); conditions: high-content imaging, actives raise or lower the signal
# Method in brief: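 Read-out: nuclear diameter from Hoechst 33342 images (ArrayScan, 20x, six fields/well), via cell-cycle image analysis. HepG2 were dosed 0.39–200 uM for 72 hr in 0.5% DMSO. Bidirectional fit relative to DMSO.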
# [20] = APR_HepG2_p53Act_72hr: Apredica 72-hour HepG2 Assay for p53 Activation (AID 2282923); conditions: high-content imaging, actives raise or lower the signal;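 further: average cellular p53 protein immunofluorescence intensity in HepG2 cells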
# Method in brief: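 Fixed-cell p53 staining (sheep primary, Cy5 secondary) measured by fluorescence imaging following 72 hr treatment at 0.39–200 uM in 0.5% DMSO; DMSO served as negative control and baseline.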
# Aryl hydrocarbon receptor (Homo sapiens), sequence (P35869 whole entry, looked up): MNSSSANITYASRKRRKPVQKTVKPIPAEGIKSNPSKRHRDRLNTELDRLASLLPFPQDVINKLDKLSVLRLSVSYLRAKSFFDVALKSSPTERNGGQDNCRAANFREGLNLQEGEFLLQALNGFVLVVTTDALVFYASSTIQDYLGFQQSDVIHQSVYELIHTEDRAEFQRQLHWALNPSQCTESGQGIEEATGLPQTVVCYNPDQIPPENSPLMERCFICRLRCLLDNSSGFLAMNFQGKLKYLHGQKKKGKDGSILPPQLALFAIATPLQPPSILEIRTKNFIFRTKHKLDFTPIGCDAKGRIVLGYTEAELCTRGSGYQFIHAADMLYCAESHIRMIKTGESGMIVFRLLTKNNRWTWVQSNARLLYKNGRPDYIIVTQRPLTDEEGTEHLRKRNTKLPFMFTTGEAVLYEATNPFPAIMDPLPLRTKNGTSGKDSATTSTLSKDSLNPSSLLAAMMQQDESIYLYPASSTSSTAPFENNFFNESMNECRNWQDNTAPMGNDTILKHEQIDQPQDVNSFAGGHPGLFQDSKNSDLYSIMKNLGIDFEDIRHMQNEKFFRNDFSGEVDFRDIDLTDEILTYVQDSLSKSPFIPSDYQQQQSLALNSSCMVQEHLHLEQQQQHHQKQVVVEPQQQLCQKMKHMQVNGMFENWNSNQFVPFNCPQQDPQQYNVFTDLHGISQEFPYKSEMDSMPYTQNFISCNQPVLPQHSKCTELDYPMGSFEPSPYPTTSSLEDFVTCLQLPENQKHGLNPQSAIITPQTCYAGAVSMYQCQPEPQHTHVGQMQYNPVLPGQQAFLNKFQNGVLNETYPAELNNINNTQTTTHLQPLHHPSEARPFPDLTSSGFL
# Transcription factor E2F1 (Homo sapiens), sequence (Q01094 whole entry, looked up): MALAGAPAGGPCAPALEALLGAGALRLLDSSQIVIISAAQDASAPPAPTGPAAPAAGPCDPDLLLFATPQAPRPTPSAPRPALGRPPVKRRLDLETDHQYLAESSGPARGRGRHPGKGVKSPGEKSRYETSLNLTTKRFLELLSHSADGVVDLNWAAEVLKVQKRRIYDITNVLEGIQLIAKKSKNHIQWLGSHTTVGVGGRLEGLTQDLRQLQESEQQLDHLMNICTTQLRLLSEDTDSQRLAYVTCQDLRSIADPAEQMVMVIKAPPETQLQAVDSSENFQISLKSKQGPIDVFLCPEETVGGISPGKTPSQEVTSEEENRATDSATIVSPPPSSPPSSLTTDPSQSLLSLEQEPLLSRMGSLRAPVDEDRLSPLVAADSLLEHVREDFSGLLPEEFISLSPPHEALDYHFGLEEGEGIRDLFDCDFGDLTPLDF
# Retinoic acid receptor alpha (Homo sapiens), sequence (P10276 whole entry, looked up): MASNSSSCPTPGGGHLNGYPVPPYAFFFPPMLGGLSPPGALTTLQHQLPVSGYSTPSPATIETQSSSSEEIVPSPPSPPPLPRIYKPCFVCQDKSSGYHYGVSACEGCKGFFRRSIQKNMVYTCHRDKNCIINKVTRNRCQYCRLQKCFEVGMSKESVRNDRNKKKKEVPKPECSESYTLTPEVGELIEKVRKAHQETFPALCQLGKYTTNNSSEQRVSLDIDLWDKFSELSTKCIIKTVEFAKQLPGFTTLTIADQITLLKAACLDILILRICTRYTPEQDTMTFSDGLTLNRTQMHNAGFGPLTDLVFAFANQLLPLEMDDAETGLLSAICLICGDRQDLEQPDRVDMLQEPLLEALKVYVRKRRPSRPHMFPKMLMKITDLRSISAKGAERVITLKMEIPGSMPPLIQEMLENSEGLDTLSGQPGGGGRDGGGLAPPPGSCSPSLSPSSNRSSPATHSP
# CCAAT/enhancer-binding protein beta (Homo sapiens), sequence (P17676 whole entry, looked up): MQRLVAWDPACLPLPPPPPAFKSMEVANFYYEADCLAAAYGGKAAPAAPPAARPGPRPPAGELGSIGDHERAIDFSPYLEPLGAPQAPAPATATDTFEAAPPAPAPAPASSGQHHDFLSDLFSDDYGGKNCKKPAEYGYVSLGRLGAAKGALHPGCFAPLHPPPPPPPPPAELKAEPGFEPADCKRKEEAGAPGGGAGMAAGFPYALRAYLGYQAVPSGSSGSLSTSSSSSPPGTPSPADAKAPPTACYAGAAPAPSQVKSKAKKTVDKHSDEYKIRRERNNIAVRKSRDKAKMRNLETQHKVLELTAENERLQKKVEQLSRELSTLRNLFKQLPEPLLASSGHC
smiles,measurement,setting,value
CCCCCCCCCCCC[N+](C)(C)Cc1ccccc1,AC50,[1],19.5 µM (active)
same,outcome,[1],inactive
same,AC50,[2],18 µM (active)
same,outcome,[2],inactive
same,AC50,[3],14.5 µM (active)
same,outcome,[3],inactive
same,AC50,[4],11.1 µM (active)
same,outcome,[4],inactive
same,outcome,[5],inactive
same,outcome,[6],inactive
same,outcome,[7],inactive
same,outcome,[8],inactive
same,AC50,[9],12.4 µM (active)
same,outcome,[9],inactive
O=CC(F)(F)C(F)(F)C(F)(F)C(F)F,outcome,[1],inactive
same,outcome,[2],inactive
same,outcome,[3],inactive
same,outcome,[4],inactive
same,outcome,[5],inactive
same,outcome,[6],inactive
same,outcome,[10],inactive
same,outcome,[7],inactive
same,outcome,[8],inactive
same,outcome,[11],inactive
CN(Cc1cnc2nc(N)nc(N)c2n1)c1ccc(C(=O)N[C@@H](CCC(=O)O)C(=O)O)cc1,AC50,[12],0.0391 µM (active)
same,AC50,[13],19.8 µM (active)
same,outcome,[14],inactive
same,outcome,[15],inactive
same,outcome,[16],inactive
same,outcome,[17],inactive
same,outcome,[18],inactive
same,outcome,[19],inactive
same,outcome,[1],inactive
same,outcome,[2],inactive
same,outcome,[3],inactive
same,outcome,[4],inactive
same,outcome,[6],inactive
same,outcome,[10],inactive
same,outcome,[7],inactive
same,outcome,[8],inactive
same,outcome,[11],inactive
same,outcome,[9],inactive
CN(C)c1ccc(C(=C2C=CC(=[N+](C)C)C=C2)c2ccccc2)cc1,AC50,[1],2.56 µM (active)
same,outcome,[1],inactive
same,outcome,[2],inactive
same,AC50,[4],2.07 µM (active) and 1.26 µM (active)
same,outcome,[5],inactive
same,AC50,[10],2.72 µM (active)
same,outcome,[10],inactive
same,outcome,[7],inactive
same,outcome,[11],inactive
O=C(CCCN1CCC(O)(c2ccc(Cl)cc2)CC1)c1ccc(F)cc1,AC50,[12],33 µM (active)
same,AC50,[13],51.7 µM (active)
same,AC50,[15],100 µM (active)
same,AC50,[16],42.5 µM (active)
same,AC50,[17],103 µM (active)
same,AC50,[20],37.3 µM (active)
same,AC50,[18],30.8 µM (active)
same,AC50,[1],52.9 µM (active)
same,outcome,[2],inactive
same,AC50,[3],49.7 µM (active)
same,outcome,[4],inactive
same,outcome,[5],inactive
same,AC50,[6],60.1 µM (active)
same,outcome,[10],inactive
same,outcome,[7],inactive
same,outcome,[11],inactive
same,AC50,[9],22 µM (active)
CCCCCCCCCCCCOS(=O)(=O)O,outcome,[12],inactive
same,outcome,[13],inactive
same,outcome,[14],inactive
same,outcome,[15],inactive
same,outcome,[16],inactive
same,outcome,[17],inactive
same,outcome,[18],inactive
same,outcome,[19],inactive
CC(=O)Nc1ccc(O)cc1,outcome,[12],inactive
same,outcome,[13],inactive
same,outcome,[15],inactive
same,outcome,[16],inactive
same,outcome,[17],inactive
same,outcome,[18],inactive
same,outcome,[1],inactive
same,outcome,[2],inactive
same,outcome,[4],inactive
same,outcome,[5],inactive
same,outcome,[6],inactive
same,outcome,[10],inactive
same,outcome,[7],inactive
same,outcome,[8],inactive
same,outcome,[11],inactive

# Reference: PubChem BioAssay (EPA / NIEHS)
